Assay results as given in PubChem BioAssay.
Records with an inconclusive call do not appear. Activity calls are given as the source filed them.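 Rule for the calls, unless noted: active = normalized viability below 100% at a tested concentration; inactive = the rest.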

How the values were obtained:
[1] = growth inhibition of DIPG glioma cells, dose response, cell-based, SU-DIPG-XIII, MIPE4.0, CellTiter-Glo, qHTS (AID 1347061; cut-off not given, nearly all actives have AC50 up to about 37 µM;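 note: cells exposed to compound for 48 hours before readout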); settings: SU-DIPG-XIII viability, CellTiter-Glo ATP luminescence
[2] = growth inhibition of DIPG glioma cells, dose response, cell-based, SU-DIPG-XIII, MIPE5.0, CellTiter-Glo, qHTS (AID 1347064; cut-off not given, nearly all actives have AC50 up to about 23 µM); settings: SU-DIPG-XIII viability, CellTiter-Glo ATP luminescence
[3] = viability loss in pontine glioma line – cell-based, SU-DIPG-XXV, MIPE5.0, CellTiter-Glo, qHTS, dose response (AID 1347065; cut-off not given, nearly all actives have AC50 up to about 26 µM;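 note: cells exposed to compound for 48 hours before ATP readout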); settings: CellTiter-Glo ATP luminescence
[4] = SU-DIPG-XXV glioma cell viability, MIPE5.0 library, qHTS (AID 1347068; cut-off not given, nearly all actives have IC50 up to about 30 µM)
[5] = sensitizers of A549 cells to miR-34 induction, primary screen, imaging, A549 dox-inducible miR-34, nuclei and caspase counts (AID 1347080;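 active = compounds whose cell count with miR-34 switched on is under 0.7 times the count with it off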); settings: A549 miR-34 inducible, Hoechst nuclei count, 48 h
[6] = modifiers of HSF1 nuclear foci, imaging, Selleck Cancer Library (AID 1347162; in the data active = plate-normalised HSF1 focus index below about 0.46); settings: human cells, at 10 µM; SSMD: measured here: HSF1 foci SSMD mean; cell count: measured here: cell number; plate-normalised HSF1 focus index: stronger effect = lower value
[7] = survival rescue of mitochondrial mutant cells in low glucose, primary screen, MELAS cybrids, Rieske KO mouse fibroblasts, CellTiter-Glo (AID 1508586;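 active = mean z-score across replicates of 1.96 or higher in either the MELAS or the Rieske mutant cell line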;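 note: z relative to plate mean and SD of compound and empty wells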)
[8] = ovarian cancer cell viability with rucaparib, profiling panel, oncology-focused library, rucaparib conditional (AID 1508598); settings: patient-derived ovarian cancer cells, CellTiter-Glo viability, 144 h, stronger effect = lower value

COc1ccc(COc2cc3oc(=O)c4cc(C(C)O)ccc4c3cc2OC)cc1 (stereo not given)
outcome [1]: inactive
outcome [2]: inactive
outcome [3]: inactive
outcome [4]: inactive
fold change ([5]; stronger effect = lower value, cell number ratio, induced over uninduced): 0.923 (inactive)
fold change ([5]; measured here: relative caspase fold change +Dox/-Dox): 1.45
cell count ([5]; measured here: total cells with miR-34 induction, stronger effect = lower value): 7360
cell count ([5]; measured here: total cells without miR-34 induction): 7980
SSMD [6]: -0.619
cell count [6]: 7240
plate-normalised HSF1 focus index [6]: 0.961 (inactive)
z-score ([7]; MELAS cybrid survival, CellTiter-Glo 48 h, stronger effect = higher value): -0.463 (inactive)
z-score ([7]; Rieske KO mouse fibroblast survival, CellTiter-Glo 72 h): 0.921
viability ([8]; at 0.000305 µM, OCI-C5x cells, with rucaparib 10 µM, 100% = cells with rucaparib alone): 108% (inactive)
viability ([8]; at 0.000305 µM, OCI-C5x cells, without rucaparib): 122% (inactive)
viability ([8]; at 0.000305 µM, OCI-P5x cells, with rucaparib 20 µM, 100% = cells with rucaparib alone): 103% (inactive)
viability ([8]; at 0.000305 µM, OCI-P5x cells, without rucaparib): 97.5% (active)
viability ([8]; at 0.00122 µM, OCI-C5x cells, with rucaparib 10 µM, 100% = cells with rucaparib alone): 119% (inactive)
viability ([8]; at 0.00122 µM, OCI-C5x cells, without rucaparib): 114% (inactive)
viability ([8]; at 0.00122 µM, OCI-P5x cells, with rucaparib 20 µM, 100% = cells with rucaparib alone): 108% (inactive)
viability ([8]; at 0.00122 µM, OCI-P5x cells, without rucaparib): 98% (active)
viability ([8]; at 0.00488 µM, OCI-C5x cells, with rucaparib 10 µM, 100% = cells with rucaparib alone): 121% (inactive)
viability ([8]; at 0.00488 µM, OCI-C5x cells, without rucaparib): 104% (inactive)
viability ([8]; at 0.00488 µM, OCI-P5x cells, with rucaparib 20 µM, 100% = cells with rucaparib alone): 98.6% (active)
viability ([8]; at 0.00488 µM, OCI-P5x cells, without rucaparib): 101% (inactive)
viability ([8]; at 0.0195 µM, OCI-C5x cells, with rucaparib 10 µM, 100% = cells with rucaparib alone): 118% (inactive)
viability ([8]; at 0.0195 µM, OCI-C5x cells, without rucaparib): 118% (inactive)
viability ([8]; at 0.0195 µM, OCI-P5x cells, with rucaparib 20 µM, 100% = cells with rucaparib alone): 99.9% (active)
viability ([8]; at 0.0195 µM, OCI-P5x cells, without rucaparib): 98.3% (active)
viability ([8]; at 0.0781 µM, OCI-C5x cells, with rucaparib 10 µM, 100% = cells with rucaparib alone): 122% (inactive)
viability ([8]; at 0.0781 µM, OCI-C5x cells, without rucaparib): 114% (inactive)
viability ([8]; at 0.0781 µM, OCI-P5x cells, with rucaparib 20 µM, 100% = cells with rucaparib alone): 103% (inactive)
viability ([8]; at 0.0781 µM, OCI-P5x cells, without rucaparib): 96% (active)
viability ([8]; at 0.313 µM, OCI-C5x cells, with rucaparib 10 µM, 100% = cells with rucaparib alone): 113% (inactive)
viability ([8]; at 0.313 µM, OCI-C5x cells, without rucaparib): 100% (inactive)
viability ([8]; at 0.313 µM, OCI-P5x cells, with rucaparib 20 µM, 100% = cells with rucaparib alone): 102% (inactive)
viability ([8]; at 0.313 µM, OCI-P5x cells, without rucaparib): 92.5% (active)
viability ([8]; at 1.25 µM, OCI-C5x cells, with rucaparib 10 µM, 100% = cells with rucaparib alone): 126% (inactive)
viability ([8]; at 1.25 µM, OCI-C5x cells, without rucaparib): 107% (inactive)
viability ([8]; at 1.25 µM, OCI-P5x cells, with rucaparib 20 µM, 100% = cells with rucaparib alone): 103% (inactive)
viability ([8]; at 1.25 µM, OCI-P5x cells, without rucaparib): 94.4% (active)
viability ([8]; at 5 µM, OCI-C5x cells, with rucaparib 10 µM, 100% = cells with rucaparib alone): 132% (inactive)
viability ([8]; at 5 µM, OCI-C5x cells, without rucaparib): 130% (inactive)
viability ([8]; at 5 µM, OCI-P5x cells, with rucaparib 20 µM, 100% = cells with rucaparib alone): 92.1% (active)
viability ([8]; at 5 µM, OCI-P5x cells, without rucaparib): 90.6% (active)
